{
  "source": "PubChem BioAssay (NCI)",
  "note": "The panel holds about 83,000 compounds, 20% with a hit somewhere; the sample as a whole holds those more often.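 Negative percent growth values reflect cell death: -40 means 40% of the cells present at the start died, and -100 means all died.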 Values without a mark were called inactive. Calls of active or inactive are those of the source.",
  "data": [
    {"test_system": "EKVX NSCLC", "assay": "NCI-60 one-dose screen, 48 h (100 = growth as untreated, 0 = no growth, -100 = all killed)", "details": "10 µM unless noted", "description": "Growth inhibition of the EKVX human Non-Small Cell Lung tumor cell line is measured as a screen for anti-cancer activity. Cells are grown in 96 well plates and exposed to the test compound for 48 hours. Compounds are tested at a single concentration, which is 10^-5 M for most compounds. The reported endpoint is percent growth (GI% or GIPRCNT), where numbers from 0 - 100% represent growth inhibition, and numbers from -100% - 0 represent cell death. For example, a value of 40 represents 60% growth inhibition. A value of 0 means no net growth occurred over the course of the experiment. A value of -40 indicates 40% of cells at the beginning of the experiment died by the end of the experiment. A value of -100 means all cells are dead at the end of the experiment.\nNCI-60 Human Tumor Cell Lines Screen was performed using the standard one-dose NCI protocol, which is described in more detail at https://dtp.cancer.gov/discovery_development/nci-60/default.htm.\nCompounds with GIPRCNT values below 10 were considered active. Activity score was based on GIPRCNT using the following formula: […]\nScore is 0 for GIPRCNT values of 100 or above, 50 for GIPRCNT values of 0, and 100 for GIPRCNT values of -100.", "values": [
      {"smiles": "O=C1/C(=C/c2ccc(OCc3ccccc3)cc2)Oc2cc(OCCN3CCCCC3)ccc21", "growth": "80.5%"},
      {"smiles": "CC[C@@](C)(NC(=O)[C@H](C)NC(=O)CCNC(=O)C(C)(C)NC(=O)[C@H](C)NC(=O)[C@@H]1CCCN1C(=O)[C@@](C)(CC)NC(=O)[C@H](Cc1ccccc1)NC(=O)C1CCCN1C(=O)C(C)(C)NC(=O)C1CCCN1C(=O)C(C)(C)NC(C)=O)C(=O)NCCC(=O)N[C@@H](CC(C)C)C(=O)NC(C)(C)C(=O)NCCC(=O)N[C@@H](CC(C)C)C(=O)NC(C)(C)C(=O)NC(C)(C)C(=O)N[C@@H](CC(C)C)C(=O)NCCC(=O)NCO", "note": "(stereo not given in full)", "growth": "-100% (active)"},
      {"smiles": "COc1cc2c(c(OC)c1)C1c3cc(OC)ccc3NC(=O)N1CC2", "note": "(stereo not given)", "growth": "91.9%"},
      {"smiles": "O=C(Nc1ccc(C(=O)/C=C/c2ccc(N3CCOCC3)cc2)cc1)Nc1ccc([N+](=O)[O-])cc1", "growth": "112%"},
      {"smiles": "CC(C)C1=NOC(=O)C1=Cc1cn(-c2ccccc2)nc1-c1ccc(Cl)cc1", "growth": "98.5%"},
      {"smiles": "C=C(C)C1CCC2(C(=O)O)CCC3(C)C(CCC4C5(C)CCC(OC(=O)NCc6ccccc6)C(C)(C)C5CCC43C)C12", "note": "(stereo not given)", "growth": "29.1%"},
      {"smiles": "CCN(CC)c1ccc(/C=C/C=C2\\NC(=O)NC2=O)cc1", "growth": "61.5%"},
      {"smiles": "CO[C@H]1CC[C@@]2(C)C(=CC[C@H]3[C@@H]4C[C@H](O)C[C@@]4(C)CC[C@@H]32)C1", "growth": "76.4%"},
      {"smiles": "Cn1cc(-c2noc(C(=O)c3cn(C)c4ncccc34)n2)c2ccccc21", "growth": "60.6%"},
      {"smiles": "O=C(NCCCNC(=O)OCc1ccc2c(Br)cc(Br)c(O)c2n1)OCc1ccc2c(Br)cc(Br)c(O)c2n1", "growth": "-5.94% (active)"},
      {"smiles": "CCc1ccc(C2=C/C(=C/c3ccccc3)C(=O)N2CCc2ccc(S(N)(=O)=O)cc2)cc1", "growth": "96.3%"},
      {"smiles": "CCCn1ccnc1C(O)c1ccc(OCc2ccccc2)c(OC)c1", "note": "(stereo not given)", "growth": "89.3%"},
      {"smiles": "CC(C)CCNCC(C)(C)O", "growth": "106%"},
      {"smiles": "CN(C)CCCNc1nc(-c2cccc(C(Cl)(Cl)Cl)c2)nc(C(Cl)(Cl)Cl)n1", "growth": "104%"},
      {"smiles": "O=C(Nc1cccnc1)c1ccc2ccc3ccc(C(=O)Nc4cccnc4)nc3c2n1", "growth": "54.4%"},
      {"smiles": "Oc1ccc(N=Nc2nccs2)c(O)c1", "growth": "41.4%"},
      {"smiles": "CCOC(=O)c1c[nH]c2cc(OCC3CC3)c(OCC3CC3)cc2c1=O", "growth": "116%"},
      {"smiles": "CCN(CC)CCSC(=O)C(O)(c1ccccc1)C1CCCC1", "note": "(stereo not given)", "growth": "120%"},
      {"smiles": "O=C1/C(=C\\c2cn(CC(O)CN3CCCCC3)c3ccccc23)c2ccccc2N1c1c(Cl)cccc1Cl", "note": "(stereo not given)", "growth": "-81.3% (active)"},
      {"smiles": "O=C1CC(C(F)(F)F)Cc2nc3ccc(Br)cc3cc21", "note": "(stereo not given)", "growth": "81%"},
      {"smiles": "COc1ccc2nc3c(cc2c1)C(=O)CC(C(F)(F)F)C3", "note": "(stereo not given)", "growth": "55.9%"},
      {"smiles": "CSc1nc(N)c(N=Nc2ccc(S(=O)(=O)Nc3nnc(C)s3)cc2)c(=O)[nH]1", "growth": "155%"},
      {"smiles": "CC(=O)OC[C@]12CC[C@@H](C(=O)CBr)[C@@H]1[C@H]1CC[C@@H]3[C@@]4(C)CCCNC(C)(C)[C@@H]4CC[C@@]3(C)[C@]1(C)CC2", "growth": "-81% [100 µM] (active)"},
      {"smiles": "CCOc1ccc2sc(NS(=O)(=O)c3ccc(N)cc3)nc2c1", "growth": "103%"},
      {"smiles": "O=C(CSc1nc2ccc([N+](=O)[O-])cc2[nH]1)Nc1ccc(F)c(Cl)c1", "growth": "11.1%"},
      {"smiles": "CN(C)CCOc1ccc(/C(=C(/CCCl)c2ccccc2)c2ccccc2)cc1", "growth": "30%"},
      {"smiles": "C=CC1=C(C)C2=NC1=CC1=NC(=CC3=C(C)C4=C(O)C(C(=O)O)C(=C5NC(=C2)C(C)C5CCC(=O)O)C4=N3)C(CC)=C1C", "note": "(stereo not given)", "growth": "103%"},
      {"smiles": "Cc1ccc(-c2cc(-c3ccc(C)cc3)nc(NCCNc3ccnc4cc(Cl)ccc34)n2)cc1", "growth": "24.6%"},
      {"smiles": "CNc1cc(C(=O)O)nc(NC)n1", "growth": "97.1%"},
      {"smiles": "COc1ccc2c3ccnc(C(F)(F)F)c3n(CCCCN)c2c1", "growth": "45.7%"},
      {"smiles": "[2H]C1([2H])CCN(C(=O)C2CC2)c2cc(NS(=O)(=O)c3ccc(-c4cccc(C(N)=O)c4)cc3)ccc21", "growth": "72.7%"},
      {"smiles": "CC(=O)CC(=O)SC1=NCCS1", "growth": "111%"},
      {"smiles": "O=C1CC(c2ccc3c(c2)OCO3)Nc2ccccc21", "note": "(stereo not given)", "growth": "48.1%"},
      {"smiles": "c1ccc2c(c1)CN(CCCN1CCOCC1)C2", "growth": "100%"},
      {"smiles": "O=C1NC(=O)C(Cc2ccc(OCc3ccc(-c4cc(F)c(F)c(F)c4)cc3)cc2)S1", "note": "(stereo not given)", "growth": "80.9%"},
      {"smiles": "COC(=O)[C@@H](NC(=O)NC(=O)NC(=O)CI)C(C)C", "growth": "95.7%"},
      {"smiles": "COc1ccc(-c2cc(-c3ccc(OC)c(OC)c3)nc(SCCCCCC(=O)NO)n2)cc1", "growth": "62.5%"},
      {"smiles": "O=C1COCCN1c1ccc(NCc2cn(Cc3ccccc3)c3ccccc23)cc1", "growth": "94.4%"},
      {"smiles": "CC[C@@H]1NC(=O)[C@@H]2CCCCN2C(=O)[C@@H]2CCCN2C(=O)[C@@H](NC(=O)[C@H](Cc2cc(F)cc(F)c2)NC(=O)Nc2ccc(C3CC3)cc2F)[C@H](C)OC(=O)[C@@H]2C[C@@H](C)CN2C1=O", "growth": "20.4%"},
      {"smiles": "CCCCC(CCCCCC(CCCC)C1NC(C)Cc2cc(OC)c(OC)cc21)C1NC(C)Cc2cc(OC)c(OC)cc21", "note": "(stereo not given)", "growth": "-61.2% (active)"}
    ]}
  ]
}
